Measured values: article PMC5540273 (PLoS ONE, 2017)
“And” between values parts separate entries of the source, which are not always exact repeats. Equal values may be shown once. Read-outs that look alike come from different tables or passages of the source.

Columns and labels:
LYN = conditions: concentration: 1 μM, replicates: in singlicate; n = 1
LZK = tested on: T1, LZK; conditions: concentration: 1 μM, replicates: in singlicate; n = 1
T1 construct: gene MAP3K13

MAK = conditions: n = 1
MAP3K15 = conditions: n = 1
MAP3K1 = conditions: n = 1
MAP3K2 = conditions: n = 1
MAP3K3 = conditions: concentration: 1 μM, replicates: in singlicate; n = 1
MAP3K4 = conditions: n = 1
MAP4K2 = conditions: concentration: 1 μM, replicates: in singlicate; n = 1
MAP4K3 = conditions: n = 1
[1] = concentration: 1 μM, replicates: in singlicate
[2] = concentration: 1 μM,replicates: in singlicate, 1 µM
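Further: KINOMEscan kinase panel screen.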

Structure (SMILES)	%Inh (LYN) [%]	%Inh (LZK) [%]	%Inh (MAK; [1]) [%]	%Inh (MAP3K15; [1]) [%]	%Inh (MAP3K1; [1]) [%]	%Inh (MAP3K2; [1]) [%]	%Inh (MAP3K3) [%]	%Inh (MAP3K4; [1]) [%]	%Inh (MAP4K2) [%]	%Inh (MAP4K3; [1]) [%]	%Inh (MAK; [2])	%Inh (MAP3K15; [2])	%Inh (MAP3K1; [2])	%Inh (MAP3K2; [2])	%Inh (MAP3K4; [2])	%Inh (MAP4K3; [2])
Cl.NC(=O)c1cccc(Nc2nccc(Nc3ccc(Oc4cccc(Cl)c4)c(Cl)c3)n2)c1 [GW659008]	29	19	9	0	3	0	0	33	0	0	–	–	–	–	–	–
COc1ccc(CNC(=O)NC2CCN(c3ccnc(Nc4cc(OC)c(OC)c(OC)c4)n3)C2)cc1 (stereo not drawn) [GSK1379748]	0	43	17	0	0	0	0	2	5	0	–	–	–	–	–	–
COc1cc(Nc2nccc(N3CCC(NC(=O)Nc4cc(C)ccc4C)C3)n2)cc(OC)c1OC (stereo not drawn) [GSK1379762]	6	0	54	17	16	0	0	12	0	0	–	–	–	–	–	–
O=C1NC(=O)C(N2CCc3ccccc32)=C1c1ccccc1Cl [SB-373598]	17	0	9	9	23	4	4	29	21	1	–	–	–	–	–	–
CCCc1ccc(S(=O)(=O)NC2CCN(c3ccnc(Nc4ccc(F)cc4)n3)C2)cc1 (stereo not drawn) [GSK1379715]	0	0	60	0	15	2	0	44	0	1	–	–	–	–	–	–
C[C@@H]1CCCCN1c1cc(-c2ccc3c(N)n[nH]c3c2)nc(N)n1 [GSK2258759]	0	0	22	0	0	0	0	0	0	1	–	–	–	–	–	–
O=c1cc(N2CCOCC2)nc2n(Cc3cccc(Cl)c3Cl)ccn12 [GSK2286295]	97.8	0	78	0	6	0	0	25	0	0	–	–	–	–	–	–
NC(=O)c1nnc2ccccc2c1N	5	0	23	30	28	31	34	15	20	4	–	–	–	–	–	–
Clc1cc(Cl)cc(Nc2ccnc(Nc3cc(Cl)cc(Cl)c3)n2)c1 [GSK175726]	23	0	25	0	0	0	0	0	0	0	–	–	–	–	–	–
CCn1c(-c2cccnc2O)nc2cnccc21 [SB-736715]	0	11	13	0	0	0	0	0	0	0	–	–	–	–	–	–
Cc1ccc(NC(=O)Nc2cc(C(C)(C)C)nn2-c2ccccc2)cc1 [GSK1014915]	0	0	10	16	17	17	0	3	0	10	–	–	–	–	–	–
CN1C(=O)C(Nc2ccc(Cl)c(C(=O)O)c2)=C(c2ccc(Cl)cc2)C1=O [SB-404290]	0	0	0	45	16	21	12	9	21	0	–	–	–	–	–	–
Cn1cncc1-c1ccc2ncnc(Nc3ccc(OCc4ccccc4)cc3)c2c1 [GW320571]	2	0	15	0	18	10	0	19	0	16	–	–	–	–	–	–
O=C(Nc1n[nH]c2nc(-c3nccs3)c(Br)cc12)C1CCCC1 [SB-742609]	0	0	75	6	15	5	0	28	0	0	–	–	–	–	–	–
COc1ccc(Nc2nccc(-c3cccc(NC(=O)c4cc5cc(F)ccc5[nH]4)c3)n2)cc1 [GSK1229782]	0	33	36	0	5	38	0	21	0	0	–	–	–	–	–	–
Fc1cc(Cl)ccc1Nc1ccnc2cc(-c3ccc(CN4CCCCC4)o3)ccc12 [GW560116]	0	7	52	0	0	0	0	0	0	0	–	–	–	–	–	–
O=S(=O)(c1ccc(-c2ccnc3[nH]ccc23)cc1)N1CCCC1 [GSK846226]	0	0	24	0	14	7	0	0	0	0	–	–	–	–	–	–
CSc1nn2c(=O)cc(N3CCOCC3)nc2n1Cc1cccc(C(F)(F)F)c1C [GSK2363608]	0	0	–	–	–	–	0	–	0	–	24% and 15%	5% and 0%	12% and 6%	10% and 13%	18% and 30%	0% and 10%

Structure (SMILES)	%Inh (LYN) [%]	%Inh (LZK) [%]	%Inh (MAK; [1]) [%]	%Inh (MAP3K15; [1]) [%]	%Inh (MAP3K1; [1]) [%]	%Inh (MAP3K2; [1]) [%]	%Inh (MAP3K3) [%]	%Inh (MAP3K4; [1]) [%]	%Inh (MAP4K2) [%]	%Inh (MAP4K3; [1]) [%]	%Inh (MAK; [2])	%Inh (MAP3K15; [2])	%Inh (MAP3K1; [2])	%Inh (MAP3K2; [2])	%Inh (MAP3K4; [2])	%Inh (MAP4K3; [2])
Cc1c(Cn2ccn3c(=O)cc(N4CCOCC4)nc23)cccc1C(F)(F)F [GSK2289044]	22	0	20	0	15	7	0	20	1	0	–	–	–	–	–	–
O=C(Nc1ccccc1)Nc1cccc(Oc2ccc3nccn3n2)c1	0	0	27	0	0	0	0	4	0	9	–	–	–	–	–	–
Cc1ccc(-c2cc(-c3c[nH]nc3-c3ccccn3)ccn2)cc1 [GW684088]	1	44	0	0	9	0	0	4	0	0	–	–	–	–	–	–
COc1ccc(Nc2nccc(NCCNC(=O)Nc3ccccc3F)n2)cc1 [GSK1379901]	0	7	19	0	1	5	0	52	0	0	–	–	–	–	–	–
Cc1cc(-c2ccc3c(c2)CC[C@@H](N[C@@H](C)c2ccccc2)C3)cnc1N.Cl [GW412617]	0	7	15	0	17	20	0	0	97.4	36	–	–	–	–	–	–
Cc1c(O)cccc1Nc1ccnc2ccc(C(F)(F)F)cc12.Cl [GW466413]	0	14	0	0	2	22	47	0	0	0	–	–	–	–	–	–
COC(=O)c1c(-c2ccccc2)c2cc(C(=O)O)ccc2c(=O)n1Cc1ccccc1	16	0	0	8	0	0	0	4	0	0	–	–	–	–	–	–
Cc1nnc(-c2ccc3occ(-c4ccc(S(C)=O)cc4)c3c2)[nH]1 (stereo not drawn)	18	0	0	10	24	1	0	2	0	11	–	–	–	–	–	–
Cc1cccc(-c2nc(Nc3ccncc3)c3ccccc3n2)n1 [GW855857]	0	0	0	0	0	0	0	16	0	0	–	–	–	–	–	–
CC(C)(C)c1ccc(C(=O)Nc2cn3cc(Cl)ccc3n2)cc1	8	0	15	1	0	45	0	0	0	0	–	–	–	–	–	–
CS(=O)(=O)c1ccc(-c2nc3n(c2-c2ccncc2)CCC3)cc1 [SKF-105942]	3	0	25	0	0	3	0	35	0	2	–	–	–	–	–	–
CC(=O)Nc1nc2cnc(Nc3cc(NC(=O)c4cccc(CCC#N)c4)ccc3C)nc2s1	25	24	0	8	0	0	20	0	0	0	–	–	–	–	–	–
O=C(Nc1n[nH]c2nc(-c3nccs3)c(Br)cc12)C1CC1 [SB-742251]	19	26	33	0	21	0	0	0	0	0	–	–	–	–	–	–
COc1ccccc1-c1ccc2c(NC(=O)C3CC3)n[nH]c2n1 [SB-711239]	18	24	23	0	0	0	0	32	0	0	–	–	–	–	–	–
Cc1cccc(-c2nc(Nc3ccc4[nH]ncc4c3)c3ccccc3n2)n1 [GW857175]	17	10	0	0	38	36	0	14	39	0	–	–	–	–	–	–
COc1cccc(NC(=O)NC2CCN(c3ccnc(Nc4ccc(F)cc4)n3)C2)c1 (stereo not drawn) [GSK1379721]	0	17	32	0	5	0	0	13	2	0	–	–	–	–	–	–
COc1ccccc1CNC(=O)c1cc(C(=O)c2ccccc2C)c[nH]1 [GSK364507]	0	0	7	3	6	15	0	32	0	0	–	–	–	–	–	–
Nc1nc(-c2nccs2)c(-c2ccnc3ccccc23)s1 [GW693542]	3	3	46	0	13	0	0	27	0	0	–	–	–	–	–	–
